The list is not random: actives were taken first. Their share in the collection is about 1.3%.
NCOA3 inh: human NCOA3 inhibition. HEK293 GAL4-SRC3 luciferase reporter, luminescence. AID 588352. Q9Y6Q9. 360,000 compounds, 0.17% hits. inhibition, % at 3.6 µM;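 active = inhibition above a per-campaign cutoff, the mean of all compounds plus 3 SD, cut at about 60% in these data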;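 note: 0% = DMSO-treated cells and 100% = gossypol-treated cells at 36 µM; higher means less SRC3-driven luciferase light from the GAL4 reporter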
SRC1 inh: inhibitors of human steroid receptor coactivator 1 (SRC1); Q15788; HEK293 GAL4-SRC1 luciferase reporter, luminescence; inhibition, % at 3.6 µM; 360,000 compounds, 0.12% hits; AID 588354;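 active = inhibition above the campaign mean plus 3 SD, with each screening campaign given its own cutoff, cut at about 60% in these data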;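 note: 0% = DMSO treated cells and 100% = gossypol at 36 µM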
Gli-Sufu block: Gli-Sufu pathway antagonism; Sufu-KO-LIGHT fibroblasts, Gli luciferase reporter luminescence; inhibition, % at 5 µM; 340,000 compounds, 0.74% hits;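 active = inhibition above about 55%, limit read from the data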;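 note: 0% = DMSO-treated cells and 100% = wells with medium but no cells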
NCOA2 inhibitor: human SRC2 (NCOA2) inhibition; Q15596; HEK293 GAL4-SRC2 luciferase reporter, luminescence; inhibition, % at 9 µM; 370,000 compounds, 0.17% hits;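 active = inhibition above the mean inhibition of all tested compounds plus 3 SD, set per campaign, cut at about 52% in these data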;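 note: 0% = DMSO treated cells and 100% = cells given Gossypol at 36 µM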
COUP-TFII inh: inhibitors of human COUP-TFII (NR2F2) | P24468 | HEK293T NGFI-A luciferase reporter, luminescence | inhibition, % at 8.6 µM | 370,000 compounds, 0.7% hits;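 active = inhibition above a per-plate cutoff, mean inhibition of test wells between control levels plus 3 SD, cut at about 38% in these data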;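 note: cells cotransfected with COUP-TFII expression vector driving the NGFI-A reporter; 0% = median of COUP-TF2 test wells and 100% = reporter-only cells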
LRH-1 inv ag: NR5A2 inverse agonism in reporter assay; O00482; HEK293T StAR-luciferase reporter, LRH-1 transfected, 24 h; inhibition, % at 3.6 µM; 360,000 compounds, 0.13% hits; AID 602396;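 active = inhibition above the mean inhibition of all tested compounds plus 3 SD, cut at about 73% in these data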;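 note: 0% = DMSO wells and 100% = reporter-only cells lacking LRH-1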
Gli antag conf: Gli-SUFU antagonism confirmation, single concentration; Sufu-KO-LIGHT cells, Gli luciferase reporter, luminescence; shares compounds with Gli-Sufu block; 2,500 compounds, 40% hits; inhibition, % at 5 µM;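 active = mean inhibition at 5 µM reaching about 45%, limit read from the data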;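 note: plate controls were DMSO-treated cells for no effect and wells lacking cells for full effect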
SufuKO cytotox: cytotoxic in Gli-SUFU antagonist counter-screen | shares compounds with Gli-Sufu block | Sufu-KO-LIGHT cells cytotoxicity, ATP luminescence | cytotoxicity, % at 5 µM | 2,500 compounds, 32% hits | AID 651994;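 active = mean cytotoxicity at 5 µM above about 25%, limit read from the data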;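 note: cells exposed to compound overnight for roughly 16 to 18 hours; plate controls were DMSO wells with cells for no effect and medium without cells for full effect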
Wnt3a cs: Wnt3a reporter inhibition counter-screen; 2,500 compounds, 20% hits; Wnt-LIGHT cells, Wnt3a-driven luciferase reporter, luminescence; shares compounds with Gli-Sufu block; inhibition, % at 6.25 µM; AID 651995;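 active = mean inhibition above about 25%, limit read from the data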
Gal4-VP16 ctr: inhibits VP16 reporter, flagging COUP-TFII antagonist hits; HEK293 Gal4-VP16 luciferase reporter, luminescence; inhibition, % at 8.5 µM; 2,500 compounds, 25% hits; shares compounds with COUP-TFII inh; AID 687007; in the data active = inhibition above about 13%
NR2F2 inh conf: confirmation of human COUP-TFII (NR2F2) inhibitors; shares compounds with COUP-TFII inh; 2,500 compounds, 45% hits; HEK293 NGFI-A luciferase reporter, luminescence; inhibition, % at 8.5 µM;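 active = mean inhibition over three repeats above a set limit taken from the earlier primary screen, cut at about 38% in these data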;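 note: 100% = cells given the luciferase reporter alone without the COUP-TF2 vector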
Numbers without * were called inactive; · = no result shown; ! = a repeat was not active.

SMILES | NCOA3 inh | SRC1 inh | Gli-Sufu block | NCOA2 inhibitor | COUP-TFII inh | LRH-1 inv ag | Gal4-VP16 ctr | NR2F2 inh conf | others
CC(=O)c1cn(Cc2ccccc2F)c2ccccc12 | 25.1 | 34.8 | 59.4* | -2.5 | 54.0* | 37.7 | 10.5 | 47.9* | Gli antag conf=48.7*;SufuKO cytotox=36.5*;Wnt3a cs=19.0
CCCNS(=O)(=O)c1ccc(OCC(=O)N2CCN(Cc3ccc4c(c3)OCO4)CC2)c(C)c1 | 12.6 | 14.3 | 47.8 | 25.6 | 45.7* | 31.0 | 1.3 | 21.4
CC(=O)NC(Cc1ccc(N(CCCl)CCCl)cc1)C(=O)NCC(=O)NCC(=O)O (configuration not stated) | -14.8 | -7.5 | 53.2 | -23.7 | 7.0 | -5.2 | · | · | Gli antag conf=18.6;SufuKO cytotox=3.8;Wnt3a cs=-1.7
CCC(c1ccc(C)cc1)N1C(=O)C2C3CCC(O3)C2C1=O (configuration not stated) | 19.2 | -12.6 | -16.3 | 8.6 | -15.1 | 4.9 | · | ·
O=C(COc1ccc(Cl)cc1)NCCc1cnc[nH]1 | 3.7 | 2.6 | 7.5 | -5.2 | -3.4 | -10.8 | · | ·
Cc1ncc(CN2CCCC(C(=O)c3ccc(C(C)(C)C)cc3)C2)s1 (configuration not stated) | -13.7 | -0.4 | 53.1 | -3.2 | 18.7 | -11.4 | · | · | Gli antag conf=14.0;SufuKO cytotox=23.7;Wnt3a cs=-89.7
CC(=O)OC[C@]12CCC(C)=C[C@H]1O[C@@H]1[C@H](O)[C@@H](OC(C)=O)[C@@]2(C)[C@]12CO2 | 95.4* | 95.1* | 92.5* | 74.8* | 91.2* | 101.9* | 18.0* | 89.9*
NC(Cc1ccccc1Cl)c1nn[nH]n1 (configuration not stated) | -14.1 | 2.9 | · | -39.1 | 0.0 | 13.7 | · | ·
CCC1(c2ccc(C)cc2)C(=O)NC(=S)NC1=O | 5.3 | 4.4 | · | -18.6 | 2.2 | -10.0 | · | ·
CCC(C)C(NC(=O)CCCNC(=O)CCC(=O)OC1O[C@H]2OC3(C)CC[C@H]4[C@H](C)CCC(C1C)C24OO3)C(=O)O (some centres not stated) | 68.2* | 47.5 | · | -24.2 | 49.2* | 89.8* | -1.2 | 46.5*
C[C@H]1CCC/C=C/[C@@H]2C[C@H](O)C[C@H]2[C@H](O)/C=C/C(=O)O1 | 68.1*! | 23.2 | 88.9* | 26.2 | 50.4* | 89.7* | 10.2 | 33.5
CN(Cc1cccc(-c2cccnc2)c1)C(=O)Oc1ccc([N+](=O)[O-])cc1 | · | · | · | 51.5 | 51.0* | 40.5 | 9.4 | 31.0
COc1cc2c(cc1OC)C1C(=O)c3ccc4c(c3OC1CO2)CC(C(C)C)O4 (configuration not stated) | 20.0 | 31.1 | 85.2* | 24.1 | 72.9* | 45.1 | -0.7 | 68.9* | Gli antag conf=89.3*;SufuKO cytotox=46.9*;Wnt3a cs=37.3*
COc1ccc(CC2NCC(O)C2OC(C)=O)cc1 (configuration not stated) | 94.8* | 95.2* | 86.2* | 67.8* | 88.1* | 102.5* | 21.8* | 81.6*
C[C@@H]1C[C@@H]([C@H](O)CC2CC(=O)NC(=O)C2)C(=O)[C@@H](C)C1 | 93.4* | 92.9* | 64.4* | 69.9* | 87.5* | 103.3* | -2.4 | 67.0*
N#Cc1ncc(N=Cc2ccc(N(CCCl)CCCl)cc2)s1 | 3.2 | -9.1 | 7.5 | 6.9 | -7.2 | 12.5 | · | ·
COC(=O)C1=C(c2ccc(-c3ccccc3)c(F)c2)C[C@@H]2CC[C@H]1N2C(=O)NCCOc1ccc(OC)cc1 | 9.2 | 11.7 | 20.1 | 25.8 | 40.1* | -0.8 | 2.0 | 6.3
COC(=O)C1=C(c2ccc(-c3ccccc3)c(F)c2)C[C@@H]2CC[C@H]1N2C(=O)NCc1cccc2ccccc12 | -16.6 | 3.9 | -1.3 | -0.7 | -7.6 | -9.8 | · | ·
CC(=O)OC1C(=O)OCC23CCC4(C)OC4C2OC2CC(OC(=O)C=CC=CC(=O)OCCC1C)C3(C)C21CO1 (configuration not stated) | 92.5* | 95.6* | 88.7* | 71.8* | 89.0* | 98.1* | 10.4 | 86.1*
O=Cc1cn(Cc2ccccc2F)c2ccccc12 | -2.8 | -34.6 | 2.7 | 7.3 | 13.0 | 25.8 | · | ·
CC(=O)c1c(C)n(C2CCCCC2)c2ccc(O)cc12 | 69.4* | 73.2* | -18.1 | 25.1 | 51.4* | 38.3 | 16.5* | 20.1
CC(=O)c1cn(Cc2ccccc2C#N)c2ccccc12 | 28.2 | 5.6 | 58.7* | 27.1 | 47.3* | 45.1 | 2.2 | 53.0* | Gli antag conf=62.6*;SufuKO cytotox=18.4;Wnt3a cs=34.1*
CC(=O)c1cn(CC(=O)NCCc2c[nH]c3ccccc23)c2ccccc12 | 11.5 | 14.5 | 19.6 | 18.9 | 25.0 | 15.7 | · | ·
CCOC(=O)CNC(=O)CNC(=O)C(Cc1ccc(N(CCCl)CCCl)cc1)NC(C)=O (configuration not stated) | 22.8 | -53.9 | 15.9 | -11.7 | -5.6 | -20.5 | · | ·
CCOP(=O)(OCC)OCC | -10.2 | -56.6 | 4.8 | 7.9 | 5.1 | 3.9 | · | ·
SMILES | NCOA3 inh | SRC1 inh | Gli-Sufu block | NCOA2 inhibitor | COUP-TFII inh | LRH-1 inv ag | Gal4-VP16 ctr | NR2F2 inh conf | others
CC(=O)OC1(C)CC(C)C(=O)C(C(O)CC2CC(=O)NC(=O)C2)C1 (configuration not stated) | 95.4* | 95.9* | 89.3* | 65.2* | 91.4* | 103.2* | 14.8* | 84.5*
O=C(c1ccc(Cl)cc1)C1CCCN(Cc2cccc3ncccc23)C1 (configuration not stated) | 17.4 | 3.9 | 25.5 | 33.4 | 41.3* | -2.3 | 12.1 | 44.5*
COc1ccc(CC(=O)N2CCN(C)CC2)cc1 | 16.9 | -13.5 | -3.1 | 10.0 | 17.9 | 1.3 | · | ·
COC(=O)C1=C(c2ccc(OC)c(OC)c2)C[C@@H]2CC[C@H]1N2C(=O)NCC1CC1 | 21.2 | -3.3 | 22.3 | 0.3 | -14.7 | -13.0 | · | ·
CCOc1cccc(CNCCc2c(C)[nH]c3ccc(OC(F)(F)F)cc23)c1O | 22.8 | 22.2 | 44.9 | 25.6 | 51.4* | 27.6 | -3.3 | 40.9*
CCOC(=O)C(O)(c1ccc(NC(=S)NC(=O)c2ccc(Cl)cc2Cl)c(C)c1)C(F)(F)F (configuration not stated) | 24.2 | 22.6 | 20.0 | 22.1 | 38.3* | 4.7 | -4.4 | 18.9
